In PubChem BioAssay (Tox21):
Results filed as inconclusive are left out. Calls of active or inactive are those of the source. Unless noted, calls follow the shape of the dose curve; as a rule, active = well fitted curve in the direction sought with a large enough effect in the repeat runs; inconclusive = weak or mixed curves; inactive = no such curve, though single readings can be large; an effect the other way counts as inactive or inconclusive.

Columns and labels:
[1] = A CellTox Green Cytotoxicity Assay to monitor cytotoxicity in HepG2 cells - 16 hour (AID 1224876); also: nearly all actives have a fitted effect of over 45% in size
How it was run: (§1)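 HepG2 cells, 600/well, preincubated 5 h with CellTox Green dye, then exposed to Tox21 compounds in DMSO at 37 C for up to 40 h. Dead-cell DNA fluorescence read at the indicated time point.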

[2] = qHTS RealTime-Glo MT Cell Viability Assay in HepG2 cells - 32 hour (AID 1224877); also: nearly all actives have a fitted effect of over 55% in size
How it was run: (§2)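 HepG2 suspension premixed with RealTime-Glo reagents is plated at 600 cells per well and left 5 h at 37 C/5% CO2. Compounds in DMSO then go in, and bioluminescence reflecting viable cell number is recorded over 40 h.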

[3] = A CellTox Green Cytotoxicity Assay to monitor cytotoxicity in HepG2 cells - 24 hour (AID 1224878); also: nearly all actives have a fitted effect of over 45% in size
How it was run: as §1

[4] = A CellTox Green Cytotoxicity Assay to monitor cytotoxicity in HepG2 cells - 40 hour (AID 1224879); also: nearly all actives have a fitted effect of over 40% in size
How it was run: as §1

[5] = qHTS RealTime-Glo MT Cell Viability Assay in HEK293 cells - 0 hour (AID 1224880); also: top concentration of the series differs between compounds; nearly all actives have a fitted effect of over 45% in size
How it was run: (§3)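 600 cells/well were plated with the nonlytic NanoLuc/prosubstrate reagent, pre-incubated 5 h, then given 23 nL of compound in DMSO. Incubation at 37 C for 40 h, with luminescence from viable-cell-reduced substrate read repeatedly from 0 h.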

[6] = A CellTox Green Cytotoxicity Assay to monitor cytotoxicity in HEK293 cells - 32 hour (AID 1224881); also: nearly all actives have a fitted effect of over 40% in size; also: potency is read from the fitted curve at half-maximal effect
How it was run: (§4)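 HEK293 cells, 600/well, were preincubated 5 hours and then exposed to compounds at 37 C for up to 40 hours. A cell-impermeant cyanine dye staining dead-cell DNA was read by fluorescence at 0, 8, 16, 24, 32 and 40 h time points.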

[7] = A CellTox Green Cytotoxicity Assay to monitor cytotoxicity in HepG2 cells - 0 hour (AID 1224882); also: nearly all actives have a fitted effect of over 35% in size
How it was run: as §1

[8] = A CellTox Green Cytotoxicity Assay to monitor cytotoxicity in HepG2 cells - 32 hour (AID 1224883); also: nearly all actives have a fitted effect of over 50% in size
How it was run: as §1

[9] = qHTS RealTime-Glo MT Cell Viability Assay in HepG2 cells - 16 hour (AID 1224885); also: nearly all actives have a fitted effect of over 50% in size
How it was run: as §2

[10] = qHTS RealTime-Glo MT Cell Viability Assay in HEK293 cells - 8 hour (AID 1224887); also: top concentration of the series differs between compounds; nearly all actives have a fitted effect of over 50% in size
How it was run: as §3

[11] = A CellTox Green Cytotoxicity Assay to monitor cytotoxicity in HEK293 cells - 16 hour (AID 1224888); also: nearly all actives have a fitted effect of over 35% in size
How it was run: as §4

[12] = qHTS RealTime-Glo MT Cell Viability Assay in HepG2 cells - 0 hour (AID 1224889); also: nearly all actives have a fitted effect of over 50% in size
How it was run: as §2

[13] = A CellTox Green Cytotoxicity Assay to monitor cytotoxicity in HepG2 cells - 8 hour (AID 1224890); also: nearly all actives have a fitted effect of over 45% in size
How it was run: as §1

[14] = qHTS assay to identify small molecule antagonists of the estrogen receptor alpha (ER-alpha) signaling pathway using the BG1 cell line in the presence of 0.1 nM 17-beta-estradiol - cell viability counter screen (AID 1259241); also: nearly all actives have a fitted effect of over 40% in size
How it was run: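 Cytotoxicity counter-screen: live-cell protease activity measured by fluorescence (30 min reagent step) in the same wells. Cells were VM7Luc4E2 with endogenous ER-alpha and ERE-driven luciferase, treated 22 hr at 37C alongside 0.1 nM 17beta-estradiol final.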

[15] = qHTS assay to identify small molecule antagonists of the androgen receptor (AR) signaling pathway using the MDA cell line in the presence of 0.5 nM R1881 - cell viability counter screen (AID 1259242); also: nearly all actives have a fitted effect of over 45% in size
How it was run: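 MDA-kb2 cells (MMTV-luciferase, AR/GR responsive) were treated with compounds plus 0.5 nM R1881 (final) for 16 hr at 37C, 0% CO2. Viability was then read in the same wells as live-cell protease fluorescence (CellTiter-Fluor, 30 min).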

[16] = qHTS assay to identify small molecule phospholipidosis (PLD) inducers (AID 1259344; active = well fitted curve in the direction sought with a large enough effect; an effect the other way counts as inactive or inconclusive)
How it was run: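 Phospholipidosis is scored by imaging LipidTOX-stained pits in HepG2 cells exposed to compound for 24 h at 37 C; pit counts and integrated intensities per well and per cell serve as outputs.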

[17] = A CellTox Green Cytotoxicity Assay to monitor cytotoxicity in HEK293 cells - 8 hour (AID 1224884); also: nearly all actives have a fitted effect of over 35% in size
How it was run: as §4

[18] = qHTS RealTime-Glo MT Cell Viability Assay in HEK293 cells - 24 hour (AID 1224886)
How it was run: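 Reads taken at 0, 8, 16, 24, 32 and 40 h from the same wells. HEK293 cells (600/well) carried RealTime-Glo reagents from seeding, with compound added after a 5 h settle at 37 C.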

[19] = target: Androgen receptor (Homo sapiens) (UniProt P10275); test: qHTS assay to identify small molecule antagonists of the androgen receptor (AR) signaling pathway using the MDA cell line in the presence of 0.5 nM R1881 (AID 1259243); also: nearly all actives have a fitted effect of over 50% in size
How it was run: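 MDA-kb2 cells (MMTV-luciferase, responsive to AR and GR) at 3,000/well, rested 5 h at 37C, 0% CO2, then given compounds plus 0.5 nM R1881 (final) for 16 hr. Luciferase read with ONE-Glo after 30 min at room temperature.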

[20] = target: Estrogen receptor (Homo sapiens) (UniProt P03372); test: qHTS assay to identify small molecule antagonists of the estrogen receptor alpha (ER-alpha) signaling pathway using the BG1 cell line in the presence of 0.1 nM 17-beta-estradiol (AID 1259244); also: nearly all actives have a fitted effect of over 50% in size
How it was run: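 VM7Luc4E2 cells (endogenous full-length ER-alpha, 4×ERE-luciferase), kept 5 days in phenol red-free, charcoal-stripped FBS medium; 4,000 cells/well. Compounds added with 0.1 nM (final) 17beta-estradiol, 22 hr at 37C; luminescence read with ONE-Glo after 30 min.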
% is scaled to controls: 0 for no effect and ±100 for the full control effect.

Estrogen receptor (Homo sapiens), sequence (P03372 whole entry, looked up): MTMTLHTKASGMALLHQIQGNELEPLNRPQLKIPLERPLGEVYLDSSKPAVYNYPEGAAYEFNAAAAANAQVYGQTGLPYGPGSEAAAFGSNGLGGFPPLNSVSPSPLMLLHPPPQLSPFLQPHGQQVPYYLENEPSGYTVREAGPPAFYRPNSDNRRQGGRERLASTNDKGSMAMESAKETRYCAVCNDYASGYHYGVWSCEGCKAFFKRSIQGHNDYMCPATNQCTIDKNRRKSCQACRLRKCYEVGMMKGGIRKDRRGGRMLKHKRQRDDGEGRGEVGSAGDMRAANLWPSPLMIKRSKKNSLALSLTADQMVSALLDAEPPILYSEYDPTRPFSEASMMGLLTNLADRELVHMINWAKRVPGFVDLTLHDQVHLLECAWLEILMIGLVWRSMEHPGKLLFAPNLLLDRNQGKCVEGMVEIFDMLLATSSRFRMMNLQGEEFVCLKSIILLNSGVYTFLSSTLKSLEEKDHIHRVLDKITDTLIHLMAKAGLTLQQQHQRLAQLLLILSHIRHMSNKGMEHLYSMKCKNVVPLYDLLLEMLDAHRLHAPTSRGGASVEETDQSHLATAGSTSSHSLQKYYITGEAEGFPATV
Androgen receptor (Homo sapiens), sequence (P10275 whole entry, looked up): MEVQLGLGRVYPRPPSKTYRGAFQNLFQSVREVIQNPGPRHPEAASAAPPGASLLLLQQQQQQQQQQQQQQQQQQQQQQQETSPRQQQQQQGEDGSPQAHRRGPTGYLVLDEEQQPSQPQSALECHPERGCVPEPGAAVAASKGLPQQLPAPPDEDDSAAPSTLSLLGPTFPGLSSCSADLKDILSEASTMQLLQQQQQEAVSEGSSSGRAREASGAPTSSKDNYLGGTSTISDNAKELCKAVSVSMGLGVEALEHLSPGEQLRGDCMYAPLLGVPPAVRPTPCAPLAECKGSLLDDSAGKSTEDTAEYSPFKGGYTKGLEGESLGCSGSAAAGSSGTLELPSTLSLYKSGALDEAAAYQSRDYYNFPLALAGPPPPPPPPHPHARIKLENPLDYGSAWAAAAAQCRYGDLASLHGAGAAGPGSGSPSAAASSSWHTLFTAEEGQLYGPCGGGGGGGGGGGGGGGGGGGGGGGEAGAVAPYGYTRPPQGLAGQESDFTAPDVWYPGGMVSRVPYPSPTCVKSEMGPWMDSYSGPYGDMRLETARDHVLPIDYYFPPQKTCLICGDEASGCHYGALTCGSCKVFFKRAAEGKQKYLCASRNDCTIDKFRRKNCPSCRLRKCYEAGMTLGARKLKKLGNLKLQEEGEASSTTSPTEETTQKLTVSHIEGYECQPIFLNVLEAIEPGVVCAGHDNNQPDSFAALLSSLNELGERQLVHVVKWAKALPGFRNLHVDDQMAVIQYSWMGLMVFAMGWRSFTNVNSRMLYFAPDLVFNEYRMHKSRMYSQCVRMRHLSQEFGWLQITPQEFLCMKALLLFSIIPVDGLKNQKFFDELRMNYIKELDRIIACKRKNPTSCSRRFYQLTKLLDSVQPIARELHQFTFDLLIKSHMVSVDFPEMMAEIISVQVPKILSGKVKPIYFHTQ

O=S(=O)(O)c1ccc2c(N=Nc3ccc(S(=O)(=O)O)c4ccccc34)c(O)c(S(=O)(=O)O)cc2c1
inactive: cytotoxicity increase [1] -11.6% [at 6.97 µM] | activity change, negative = cytotoxic [2] -3.7% [at 6.97 µM] | cytotoxicity [3] -12.7% [at 6.97 µM] | cytotoxicity increase [4] -16.2% [at 6.97 µM] | activity change, negative = cytotoxicity [5] 7.55% [at 6.97 µM] | cytotoxicity increase [6] 8.52% [at 6.97 µM] | cytotoxicity [7] -11.5% [at 6.97 µM] | cytotoxicity increase [8] -12.7% [at 6.97 µM] | activity change, negative = cytotoxic [9] 0.447% [at 6.97 µM] | activity change, negative = cytotoxicity [10] 2.74% [at 6.97 µM] | activity change [11] 8.43% [at 6.97 µM, stronger effect = higher value] | activity change, negative = cytotoxicity [12] 7.14% [at 6.97 µM] | cytotoxicity increase [13] -1.78% [at 6.97 µM] | activity change, negative = cytotoxicity [14] -26.3% [at 8.39 µM] | viability change, negative = cytotoxic [15] -14.9% [at 8.39 µM] | outcome [16]

COC(=O)c1cc(Cl)cc(Cl)c1
inactive: Potency [1] | outcome [2] | Potency [3] | Potency [4] | Potency [5] | Potency [6] | Potency [7] | Potency [17] | outcome [9] | Potency [18] | Potency [10] | Potency [11] | Potency [12] | Potency [13] | outcome [14] | outcome [15] | Potency [19] | outcome [20]

O=C(O)CCCCCC(=O)O
active: Potency [6] 22 µM
inactive: Potency [1] | outcome [2] | Potency [3] | Potency [4] | Potency [5] | Potency [7] | Potency [8] | outcome [9] | Potency [18] | Potency [10] | Potency [12] | Potency [13] | outcome [14] | outcome [15] | outcome [20]
